# From PMC9911399, “Two distinct binding modes provide the RNA-binding protein RbFox with extraordinary sequence specificity”
# Positions count from the first letter of the chain named. Whole data set: some 16,000 sequences, median “ka relative to ugcaugu” near 0.096, cut for the highest 2% near 0.35. The full list was thinned out, with the highest values kept by preference.
# T1: RBFOX1 RRM RbFoxmut (Fox-RRM*) (Homo sapiens, UniProt Q9NWB1 109-208, R118D;E147R;N151S;E152T)
# T1 sequence: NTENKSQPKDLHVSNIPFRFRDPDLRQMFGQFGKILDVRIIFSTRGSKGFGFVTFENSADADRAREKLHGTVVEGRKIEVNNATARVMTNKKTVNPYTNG
# B1: UCUCUCG (DNA:RNA)
# RNA: GGGAGACCGGAAUUCAGAUUGUCCUCUCUCGUUAAAUCCCGUCGUAGCCACCA
# DNA 1: CAATCTGAATTCCGGTCTCCC
# DNA 2: TGGTGGCTACGACGGGATT
# B2: ACGUCAA (DNA:RNA)
# RNA: B1 RNA with U25A, U27G, C28U, U29C, C30A, G31A
# DNA 1: CAATCTGAATTCCGGTCTCCC
# DNA 2: TGGTGGCTACGACGGGATT
# B3: UUCCUAC (DNA:RNA)
# RNA: B1 RNA with C26U, U27C, C30A, G31C
# DNA 1: CAATCTGAATTCCGGTCTCCC
# DNA 2: TGGTGGCTACGACGGGATT
# B4: GAAAACG (DNA:RNA)
# RNA: B1 RNA with U25G, C26A, U27A, C28A, U29A
# DNA 1: CAATCTGAATTCCGGTCTCCC
# DNA 2: TGGTGGCTACGACGGGATT
# B5: GGCUUGU (DNA:RNA)
# RNA: B1 RNA with U25G, C26G, U27C, C28U, C30G, G31U
# DNA 1: CAATCTGAATTCCGGTCTCCC
# DNA 2: TGGTGGCTACGACGGGATT
# B6: GGGCUUG (DNA:RNA)
# RNA: B1 RNA with U25G, C26G, U27G, C30U
# DNA 1: CAATCTGAATTCCGGTCTCCC
# DNA 2: TGGTGGCTACGACGGGATT
# B7: GUCGGCU (DNA:RNA)
# RNA: B1 RNA with U25G, C26U, U27C, C28G, U29G, G31U
# DNA 1: CAATCTGAATTCCGGTCTCCC
# DNA 2: TGGTGGCTACGACGGGATT
# B8: AGGAGGC (DNA:RNA)
# RNA: GGGAGACCGGAAUUCAGAUUGUCCAGGAGGCUUAAAUCCCGUCGUAGCCACCA
# DNA 1: CAATCTGAATTCCGGTCTCCC
# DNA 2: TGGTGGCTACGACGGGATT
# B9: CCCCGGC (DNA:RNA)
# RNA: B8 RNA with A25C, G26C, G27C, A28C
# DNA 1: CAATCTGAATTCCGGTCTCCC
# DNA 2: TGGTGGCTACGACGGGATT
# B10: AGGCUUG (DNA:RNA)
# RNA: B8 RNA with A28C, G29U, G30U, C31G
# DNA 1: CAATCTGAATTCCGGTCTCCC
# DNA 2: TGGTGGCTACGACGGGATT
# B11: CACCGGC (DNA:RNA)
# RNA: B8 RNA with A25C, G26A, G27C, A28C
# DNA 1: CAATCTGAATTCCGGTCTCCC
# DNA 2: TGGTGGCTACGACGGGATT
# B12: GUCGGGC (DNA:RNA)
# RNA: B8 RNA with A25G, G26U, G27C, A28G
# DNA 1: CAATCTGAATTCCGGTCTCCC
# DNA 2: TGGTGGCTACGACGGGATT
# B13: GGGGGGC (DNA:RNA)
# RNA: B8 RNA with A25G, A28G
# DNA 1: CAATCTGAATTCCGGTCTCCC
# DNA 2: TGGTGGCTACGACGGGATT
# B14: GUCCGGC (DNA:RNA)
# RNA: B8 RNA with A25G, G26U, G27C, A28C
# DNA 1: CAATCTGAATTCCGGTCTCCC
# DNA 2: TGGTGGCTACGACGGGATT
# B15: CGGCUUG (DNA:RNA)
# RNA: B1 RNA with U25C, C26G, U27G, C30U
# DNA 1: CAATCTGAATTCCGGTCTCCC
# DNA 2: TGGTGGCTACGACGGGATT
# B16: ACCAGGC (DNA:RNA)
# RNA: B8 RNA with G26C, G27C
# DNA 1: CAATCTGAATTCCGGTCTCCC
# DNA 2: TGGTGGCTACGACGGGATT
# B17: GUGGAAC (DNA:RNA)
# RNA: B8 RNA with A25G, G26U, A28G, G29A, G30A
# DNA 1: CAATCTGAATTCCGGTCTCCC
# DNA 2: TGGTGGCTACGACGGGATT
# B18: CAAUUGA (DNA:RNA)
# RNA: B8 RNA with A25C, G26A, G27A, A28U, G29U, C31A
# DNA 1: CAATCTGAATTCCGGTCTCCC
# DNA 2: TGGTGGCTACGACGGGATT
# B19: GGUCCAG (DNA:RNA)
# RNA: B1 RNA with U25G, C26G, U29C, C30A
# DNA 1: CAATCTGAATTCCGGTCTCCC
# DNA 2: TGGTGGCTACGACGGGATT
# B20: GCCCCAG (DNA:RNA)
# RNA: B1 RNA with U25G, U27C, U29C, C30A
# DNA 1: CAATCTGAATTCCGGTCTCCC
# DNA 2: TGGTGGCTACGACGGGATT
# B21: CAUGAAU (DNA:RNA)
# RNA: B1 RNA with U25C, C26A, C28G, U29A, C30A, G31U
# DNA 1: CAATCTGAATTCCGGTCTCCC
# DNA 2: TGGTGGCTACGACGGGATT
# B22: AAUACGG (DNA:RNA)
# RNA: B8 RNA with G26A, G27U, G29C, C31G
# DNA 1: CAATCTGAATTCCGGTCTCCC
# DNA 2: TGGTGGCTACGACGGGATT
# B23: CUGUACC (DNA:RNA)
# RNA: B8 RNA with A25C, G26U, A28U, G29A, G30C
# DNA 1: CAATCTGAATTCCGGTCTCCC
# DNA 2: TGGTGGCTACGACGGGATT
# B24: AGCUGAC (DNA:RNA)
# RNA: B8 RNA with G27C, A28U, G30A
# DNA 1: CAATCTGAATTCCGGTCTCCC
# DNA 2: TGGTGGCTACGACGGGATT
# B25: GUCCAUG (DNA:RNA)
# RNA: B1 RNA with U25G, C26U, U27C, U29A, C30U
# DNA 1: CAATCTGAATTCCGGTCTCCC
# DNA 2: TGGTGGCTACGACGGGATT
# B26: AUGUGUA (DNA:RNA)
# RNA: B8 RNA with G26U, A28U, G30U, C31A
# DNA 1: CAATCTGAATTCCGGTCTCCC
# DNA 2: TGGTGGCTACGACGGGATT
# B27: AUGGAUG (DNA:RNA)
# RNA: B8 RNA with G26U, A28G, G29A, G30U, C31G
# DNA 1: CAATCTGAATTCCGGTCTCCC
# DNA 2: TGGTGGCTACGACGGGATT
# B28: AUGGAGA (DNA:RNA)
# RNA: B8 RNA with G26U, A28G, G29A, C31A
# DNA 1: CAATCTGAATTCCGGTCTCCC
# DNA 2: TGGTGGCTACGACGGGATT
# B29: ACCAUGU (DNA:RNA)
# RNA: B8 RNA with G26C, G27C, G29U, C31U
# DNA 1: CAATCTGAATTCCGGTCTCCC
# DNA 2: TGGTGGCTACGACGGGATT
# B30: AUGUCCG (DNA:RNA)
# RNA: B8 RNA with G26U, A28U, G29C, G30C, C31G
# DNA 1: CAATCTGAATTCCGGTCTCCC
# DNA 2: TGGTGGCTACGACGGGATT
# B31: AUGGAUC (DNA:RNA)
# RNA: B8 RNA with G26U, A28G, G29A, G30U
# DNA 1: CAATCTGAATTCCGGTCTCCC
# DNA 2: TGGTGGCTACGACGGGATT
# B32: AUGUUGU (DNA:RNA)
# RNA: B8 RNA with G26U, A28U, G29U, C31U
# DNA 1: CAATCTGAATTCCGGTCTCCC
# DNA 2: TGGTGGCTACGACGGGATT
# B33: CCAUGUA (DNA:RNA)
# RNA: B8 RNA with A25C, G26C, G27A, A28U, G30U, C31A
# DNA 1: CAATCTGAATTCCGGTCTCCC
# DNA 2: TGGTGGCTACGACGGGATT
# B34: AUGUAUA (DNA:RNA)
# RNA: B8 RNA with G26U, A28U, G29A, G30U, C31A
# DNA 1: CAATCTGAATTCCGGTCTCCC
# DNA 2: TGGTGGCTACGACGGGATT
# B35: AUGUUUG (DNA:RNA)
# RNA: B8 RNA with G26U, A28U, G29U, G30U, C31G
# DNA 1: CAATCTGAATTCCGGTCTCCC
# DNA 2: TGGTGGCTACGACGGGATT
# B36: AUGUUCG (DNA:RNA)
# RNA: B1 RNA with U25A, C26U, U27G, C28U
# DNA 1: CAATCTGAATTCCGGTCTCCC
# DNA 2: TGGTGGCTACGACGGGATT
# Biological target: T1, RBFOX1 RRM RbFoxmut (Fox-RRM*)
# Assay: EMSA; HiTS-Eq, 1 nM pool, 10 min; buffer printed only for the single-RNA assays: 10 mM Tris pH 7.5, 150 mM NaCl, 3.4 mM EDTA, 0.001% NP-40, 30 C
# Details: tags: His6 N-terminal (pET28a); label: 5' 32P
# Summary of the method: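 Purified RbFox RRM (wild type or mutant) was equilibrated for 10 min in 50 µL with 1 nM of a 5′-radiolabelled pool of RNA with 7 randomized nucleotides, its flanks annealed to DNA oligonucleotides, across increasing protein concentrations. Free RNA was separated by 8% native PAGE, excised, reverse-transcribed, PCR-barcoded and sequenced on an Illumina HiSeq 2500. Relative association constants came from read-count changes of each variant against the control reaction, normalised to the cognate motif.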
row,Binder,binding signal
1,B1,0.0757 KA relative to UGCAUGU
2,B2,0.0727 KA relative to UGCAUGU
3,B3,0.0836 KA relative to UGCAUGU
4,B4,0.0811 KA relative to UGCAUGU
5,B5,0.359 KA relative to UGCAUGU
6,B6,0.371 KA relative to UGCAUGU
7,B7,0.116 KA relative to UGCAUGU
8,B8,0.118 KA relative to UGCAUGU
9,B9,0.0573 KA relative to UGCAUGU
10,B10,0.388 KA relative to UGCAUGU
11,B11,0.0862 KA relative to UGCAUGU
12,B12,0.0929 KA relative to UGCAUGU
13,B13,0.0893 KA relative to UGCAUGU
14,B14,0.116 KA relative to UGCAUGU
15,B15,0.431 KA relative to UGCAUGU
16,B16,0.0949 KA relative to UGCAUGU
17,B17,0.112 KA relative to UGCAUGU
18,B18,0.0875 KA relative to UGCAUGU

row,Binder,binding signal
1,B19,0.0861 KA relative to UGCAUGU
2,B20,0.117 KA relative to UGCAUGU
3,B21,0.114 KA relative to UGCAUGU
4,B22,0.0866 KA relative to UGCAUGU
5,B23,0.137 KA relative to UGCAUGU
6,B24,0.109 KA relative to UGCAUGU
7,B25,0.151 KA relative to UGCAUGU
8,B26,0.364 KA relative to UGCAUGU
9,B27,0.64 KA relative to UGCAUGU
10,B28,0.139 KA relative to UGCAUGU
11,B29,0.102 KA relative to UGCAUGU
12,B30,0.14 KA relative to UGCAUGU
13,B31,0.298 KA relative to UGCAUGU
14,B32,0.245 KA relative to UGCAUGU
15,B33,0.2 KA relative to UGCAUGU
16,B34,0.23 KA relative to UGCAUGU
17,B35,0.626 KA relative to UGCAUGU
18,B36,0.412 KA relative to UGCAUGU
